Test results from the supplement of paper PMC4022240.
± gives the standard deviation.

Columns and labels:
Test in all cases: peptide microarray binding signal (635 nm), min-max normalized on array (fraction of array maximum); higher = stronger binding
[1] = target: T1, HaloTag-ATRX ADD domain (163-292)
T1 chain: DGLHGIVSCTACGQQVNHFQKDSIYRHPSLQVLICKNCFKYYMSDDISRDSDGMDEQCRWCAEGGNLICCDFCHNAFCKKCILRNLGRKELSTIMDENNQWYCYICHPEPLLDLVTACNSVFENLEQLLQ
Procedure, shortened: (§1)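 Within each library, mean intensities of triplicate spots were min-max scaled to give the binding signal. The spots were histone 13-mer peptide–cellulose conjugates on nitrocellulose with a Cy3 tracer, blocked overnight at 4°C. They were then probed for 1 h at 4°C using biotin-labelled HaloTag reader fusions (10 nM to 1 μM) with streptavidin-Alexa Fluor 647 or rabbit histone antibodies (1:10,000 to 1:2,000) with anti-rabbit Alexa 647, and scanned at 635 nm for signal and 532 nm for misprints on an Axon GenePix 4000B.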

[2] = target: HaloTag-ING2 PHD (mouse Ing2 200-280)
Procedure, shortened: as §1

[3] = target: anti-H3K4me3 antibody ab8580
Procedure, shortened: as §1

[4] = target: anti-H3K9me3 antibody ab8898
Procedure, shortened: as §1

[5] = peptide region: H3 11-23, peptide modifications: H3R17me2s H3K18me1, binder concentration: 1:2,000 dilution
[6] = peptide region: H3 11-23, peptide modifications: H3R17me2s H3K18me1, binder concentration: 1:10,000 dilution
[7] = peptide region: H3 11-23, peptide modifications: H3R17me2s H3K18me2, binder concentration: 1:2,000 dilution
[8] = peptide region: H3 11-23, peptide modifications: H3R17me2s H3K18me2, binder concentration: 1:10,000 dilution
[9] = peptide region: H3 11-23, peptide modifications: H3R17me2s H3K18me3, binder concentration: 1:2,000 dilution
[10] = peptide region: H3 11-23, peptide modifications: H3R17me2s H3K18me3, binder concentration: 1:10,000 dilution
[11] = peptide region: H3 11-23, peptide modifications: H3R17me2s, binder concentration: 1:2,000 dilution
[12] = peptide region: H3 11-23, peptide modifications: H3R17me2s, binder concentration: 1:10,000 dilution
[13] = peptide region: H3 20-32, binder concentration: 1:2,000 dilution
[14] = peptide region: H3 20-32, binder concentration: 1:10,000 dilution

Binder: TGGKAPRKQLATK [H3 11-23 T G G K A P Rme2s Kme Q L A T K]
- peptide microarray binding signal ([1]; peptide region: H3 11-23, peptide modifications: H3R17me2s H3K18me1, binder concentration: 50 nM): 0.00755 ± 0.00027
- peptide microarray binding signal ([1]; peptide region: H3 11-23, peptide modifications: H3R17me2s H3K18me1, binder concentration: 500 nM): 0.00986 ± 0.00028
- peptide microarray binding signal ([2]; peptide region: H3 11-23, peptide modifications: H3R17me2s H3K18me1, binder concentration: 10 nM): 0.0187 ± 0.00059
- peptide microarray binding signal ([2]; peptide region: H3 11-23, peptide modifications: H3R17me2s H3K18me1, binder concentration: 100 nM): 0.0288 ± 0.002
- peptide microarray binding signal [3, 5]: 0.0153 ± 0.0029
- peptide microarray binding signal [3, 6]: 0.0127 ± 0.0012
- peptide microarray binding signal [4, 5]: 0.00368 ± 0.00012
- peptide microarray binding signal [4, 6]: 0.00254 ± 3.9e-05

Binder: TGGKAPRKQLATK [H3 11-23 T G G K A P Rme2s Kme2 Q L A T K]
- peptide microarray binding signal ([1]; peptide region: H3 11-23, peptide modifications: H3R17me2s H3K18me2, binder concentration: 50 nM): 0.00549 ± 0.0002
- peptide microarray binding signal ([1]; peptide region: H3 11-23, peptide modifications: H3R17me2s H3K18me2, binder concentration: 500 nM): 0.0107 ± 0.00094
- peptide microarray binding signal ([2]; peptide region: H3 11-23, peptide modifications: H3R17me2s H3K18me2, binder concentration: 10 nM): 0.0163 ± 0.0016
- peptide microarray binding signal ([2]; peptide region: H3 11-23, peptide modifications: H3R17me2s H3K18me2, binder concentration: 100 nM): 0.0188 ± 0.0013
- peptide microarray binding signal [3, 7]: 0.02 ± 0.0013
- peptide microarray binding signal [3, 8]: 0.0106 ± 0.0017
- peptide microarray binding signal [4, 7]: 0.00296 ± 0.00028
- peptide microarray binding signal [4, 8]: 0.00259 ± 6.1e-05

Binder: TGGKAPRKQLATK [H3 11-23 T G G K A P Rme2s Kme3 Q L A T K]
- peptide microarray binding signal ([1]; peptide region: H3 11-23, peptide modifications: H3R17me2s H3K18me3, binder concentration: 50 nM): 0.00476 ± 0.00011
- peptide microarray binding signal ([1]; peptide region: H3 11-23, peptide modifications: H3R17me2s H3K18me3, binder concentration: 500 nM): 0.00814 ± 0.00026
- peptide microarray binding signal ([2]; peptide region: H3 11-23, peptide modifications: H3R17me2s H3K18me3, binder concentration: 10 nM): 0.0107 ± 0.0017
- peptide microarray binding signal ([2]; peptide region: H3 11-23, peptide modifications: H3R17me2s H3K18me3, binder concentration: 100 nM): 0.0204 ± 0.0049
- peptide microarray binding signal [3, 9]: 0.0681 ± 0.028
- peptide microarray binding signal [3, 10]: 0.0469 ± 0.0085
- peptide microarray binding signal [4, 9]: 0.0662 ± 0.01
- peptide microarray binding signal [4, 10]: 0.0267 ± 0.0059

Binder: TGGKAPRKQLATK [H3 11-23 T G G K A P Rme2s K Q L A T K]
- peptide microarray binding signal ([1]; peptide region: H3 11-23, peptide modifications: H3R17me2s, binder concentration: 50 nM): 0.00332 ± 8.4e-05
- peptide microarray binding signal ([1]; peptide region: H3 11-23, peptide modifications: H3R17me2s, binder concentration: 500 nM): 0.00543 ± 0.00073
- peptide microarray binding signal ([2]; peptide region: H3 11-23, peptide modifications: H3R17me2s, binder concentration: 10 nM): 0.003163 ± 1.7e-05
- peptide microarray binding signal ([2]; peptide region: H3 11-23, peptide modifications: H3R17me2s, binder concentration: 100 nM): 0.00411 ± 0.00034
- peptide microarray binding signal [3, 11]: 0.001 ± 5.2e-05
- peptide microarray binding signal [3, 12]: 0.00108
- peptide microarray binding signal [4, 11]: 0.00128 ± 0.00017
- peptide microarray binding signal [4, 12]: 0.0011 ± 4e-05

Binder: LATKAARKSAPAT [H3 20-32 L A T K A A R K S A P A T]
- peptide microarray binding signal ([1]; peptide region: H3 20-32, binder concentration: 50 nM): 0.00505 ± 0.00047
- peptide microarray binding signal ([1]; peptide region: H3 20-32, binder concentration: 500 nM): 0.00533 ± 9e-05
- peptide microarray binding signal ([2]; peptide region: H3 20-32, binder concentration: 10 nM): 0.00806 ± 9.3e-05
- peptide microarray binding signal ([2]; peptide region: H3 20-32, binder concentration: 100 nM): 0.0106 ± 0.00016
- peptide microarray binding signal [3, 13]: 0.00249 ± 7e-05
- peptide microarray binding signal [3, 14]: 0.00262 ± 4e-05
- peptide microarray binding signal [4, 13]: 0.000982 ± 2.1e-05
- peptide microarray binding signal [4, 14]: 0.00167
